Results from PubChem BioAssay (NCI).
Values joined by “and” are separate entries in the source; they are usually repeats but may differ in a detail not shown here. Identical values can stand only once. The panel holds about 83,000 compounds, 20% with a hit somewhere; the sample as a whole holds those more often.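 96-well plates, one dose, 48 hours. Percent growth reported; active if below 10.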 Active and inactive are the calls of the source.

Assays:
Test in all cases: NCI-60 one-dose screen, 48 h (100 = growth as untreated, 0 = no growth, -100 = all killed)
Settings in all cases: 10 µM unless noted
SK-MEL-2 melanoma = tested on: SK-MEL-2 melanoma
EKVX NSCLC = tested on: EKVX NSCLC
SN12C renal = tested on: SN12C renal
UO-31 renal = tested on: UO-31 renal
TK-10 renal = tested on: TK-10 renal
ACHN renal = tested on: ACHN renal
CAKI-1 renal = tested on: CAKI-1 renal
A498 renal = tested on: A498 renal
CCRF-CEM leukemia = tested on: CCRF-CEM leukemia
MOLT-4 leukemia = tested on: MOLT-4 leukemia

Measured: growth

CCN1CCN(Cc2ccc(C(=O)Nc3cccc(Nc4ccc5c(OC)cccc5n4)c3)cc2C(F)(F)F)CC1
active: SK-MEL-2 melanoma -76% | EKVX NSCLC -95.7% | SN12C renal -90.5% | UO-31 renal -85.8% | TK-10 renal -86.2% | ACHN renal -100% | CAKI-1 renal -98.3% | A498 renal -88.8% | CCRF-CEM leukemia -30.5% | MOLT-4 leukemia -45.4%

O=C1NC(=NC23CC4CC(CC(C4)C2)C3)N/C1=C\c1ccc2ncccc2c1
active: SK-MEL-2 melanoma -5.99% | EKVX NSCLC 9.7% | SN12C renal -2.27% | TK-10 renal -22.9% | ACHN renal 4.48% | CAKI-1 renal -61.1% | A498 renal -31% | CCRF-CEM leukemia -15% | MOLT-4 leukemia -13%
inactive: UO-31 renal 14.7%

COc1cc(/C=C/C(=O)c2cnn(-c3cc(=O)[nH]c4ccccc34)c2C)cc(OC)c1OC
active: EKVX NSCLC 4.03% | SN12C renal -1.59% | CCRF-CEM leukemia -18.6% | MOLT-4 leukemia -12.8%
inactive: SK-MEL-2 melanoma 52% | UO-31 renal 25.6% | TK-10 renal 27.7% | ACHN renal 20.3% | CAKI-1 renal 19.1% | A498 renal 96.1%

Cc1ccc(C(=O)C[n+]2cccc3c4ccccc4ccc32)cc1
inactive: SK-MEL-2 melanoma 36.5% | EKVX NSCLC 28.9% | SN12C renal 14.7% | UO-31 renal 29.7% | TK-10 renal 41.3% | ACHN renal 50.6% | CAKI-1 renal 53.2% | A498 renal 75.2% | CCRF-CEM leukemia 28.1% | MOLT-4 leukemia 14.4%

CC1CCc2c(sc3nc(SCC(=O)c4cccc([N+](=O)[O-])c4)n(-c4ccccc4)c(=O)c23)C1 (stereo not given)
inactive: SK-MEL-2 melanoma 94.6% | EKVX NSCLC 88% | SN12C renal 57.1% | UO-31 renal 91.5% | TK-10 renal 72.3% | ACHN renal 31.3% | CAKI-1 renal 12.4% | A498 renal 115% | CCRF-CEM leukemia 61.8% | MOLT-4 leukemia 60.2%

O=C(N/N=C/c1occc1Br)c1[nH]c2ccc(Br)cc2c1-c1ccccc1
active: SK-MEL-2 melanoma -88.8% | EKVX NSCLC -94.1% | SN12C renal -83.8% | UO-31 renal -87.1% | TK-10 renal -76.5% | ACHN renal -100% | CAKI-1 renal -91.5% | A498 renal -89.6% | CCRF-CEM leukemia 4.68% | MOLT-4 leukemia -15.2%

COc1ccc(C(=O)NNC(=O)CSc2nc3sc4c(c3c(=O)n2-c2ccc(Cl)cc2)CCCC4)cc1
inactive: SK-MEL-2 melanoma 92.2% | EKVX NSCLC 55.1% | SN12C renal 29.5% | UO-31 renal 65.1% | TK-10 renal 143% | ACHN renal 85.7% | CAKI-1 renal 74% | A498 renal 124% | CCRF-CEM leukemia 70.4% | MOLT-4 leukemia 63.7%

O=C1/C(=C/c2cnc(-c3ccccc3)s2)SC(=S)N1Cc1ccc2c(c1)OCO2
inactive: SK-MEL-2 melanoma 72.7% | EKVX NSCLC 79.3% | SN12C renal 72.9% | UO-31 renal 86.5% | TK-10 renal 78.4% | ACHN renal 42.1% | CAKI-1 renal 37.3% | A498 renal 45.2% | CCRF-CEM leukemia 87.2% | MOLT-4 leukemia 99.2%

CC(C)(C)c1ccc(OCc2nc3ccccc3n2-c2cccc(N)c2)cc1
inactive: SK-MEL-2 melanoma 62.8% and 109% | EKVX NSCLC 45.5% and 96.8% | SN12C renal 79.2% and 106% | UO-31 renal 43.4% and 83.6% | TK-10 renal 93.3% and 111% | ACHN renal 70.2% and 112% | CAKI-1 renal 44.4% and 95.6% | A498 renal 142% and 126% | CCRF-CEM leukemia 46% and 96.1% | MOLT-4 leukemia 25.4% and 90.9%

CCCSc1nnc(-c2sc3nc4ccccc4n3c2C)o1
inactive: SK-MEL-2 melanoma 105% | EKVX NSCLC 103% | SN12C renal 105% | UO-31 renal 82.3% | TK-10 renal 124% | ACHN renal 104% | CAKI-1 renal 104% | A498 renal 110% | CCRF-CEM leukemia 107% | MOLT-4 leukemia 92.3%

CN1CCN(C(=O)CCN(C(=O)Oc2cc3c(c4ccccc24)[C@H](CCl)CN3C(=O)c2cc3cc(OCCCN4CCC4)ccc3[nH]2)[C@H]2CCSSC2)CC1
active: SK-MEL-2 melanoma -83% | EKVX NSCLC -89.3% | SN12C renal 0.64% | UO-31 renal -37.7% | TK-10 renal -25.7% | ACHN renal -30.5% | CAKI-1 renal -58.3% | A498 renal -40.9% | CCRF-CEM leukemia -35.6% | MOLT-4 leukemia -35.3%

O=c1ccc(Cn2c(C(F)(F)F)cc3c(Cl)ncnc32)c[nH]1
inactive: EKVX NSCLC 95.4% | SN12C renal 47.9% | TK-10 renal 111% | CAKI-1 renal 78.1% | A498 renal 136% | CCRF-CEM leukemia 11.8%
active: SK-MEL-2 melanoma -86.2% | UO-31 renal -88.4% | ACHN renal -54.5% | MOLT-4 leukemia -26.6%

N#C/C(=C1/C(=O)Nc2ccccc21)c1nnc(NC(=O)c2ccc(-n3c(=O)[nH]c4ccccc4c3=O)cc2)s1
inactive: SK-MEL-2 melanoma 57.7% | EKVX NSCLC 38.9% | SN12C renal 33.1% | UO-31 renal 29.5% | TK-10 renal 84.3% | ACHN renal 28.2% | CAKI-1 renal 49.2% | A498 renal 133%
active: CCRF-CEM leukemia 7.74% | MOLT-4 leukemia 0.108%

O=C(c1ccc(O)cc1)C1[C@H](c2ccc(Cl)cc2)[C@@H](c2ccccc2)NC12C(=O)Nc1ccccc12 (stereo not given in full)
active: SK-MEL-2 melanoma -72.3% | EKVX NSCLC 8.32% | SN12C renal -83.8% | UO-31 renal 3.54% | ACHN renal 3.11% | CAKI-1 renal 3.82% | A498 renal -2.62% | CCRF-CEM leukemia -7.04% | MOLT-4 leukemia -34.3%
inactive: TK-10 renal 11.8%

Cc1nn(-c2ccccc2)c2nc(C)n(CC(=O)N/N=C/c3cccc([N+](=O)[O-])c3)c(=O)c12
inactive: SK-MEL-2 melanoma 101% | EKVX NSCLC 76.8% | SN12C renal 89.1% | UO-31 renal 69.7% | TK-10 renal 103% | ACHN renal 104% | CAKI-1 renal 88% | A498 renal 95.8% | CCRF-CEM leukemia 85.1% | MOLT-4 leukemia 88%

O=C(NNC(=S)NCCc1ccccc1)c1ccc(OCc2nc3ccc(Cl)cc3[nH]2)cc1
inactive: SK-MEL-2 melanoma 71.6% | EKVX NSCLC 66.1% | SN12C renal 73.1% | UO-31 renal 54.1% | TK-10 renal 83.8% | ACHN renal 81.1% | CAKI-1 renal 79.9% | A498 renal 166% | CCRF-CEM leukemia 58.9% | MOLT-4 leukemia 39.7%

CCc1ccc(SC2c3cc(OC)ccc3Oc3nc(N)c(C#N)c(N)c32)cc1 (stereo not given)
active: SK-MEL-2 melanoma -88.8% | EKVX NSCLC -76.2% | SN12C renal 1.31% | UO-31 renal 4.16% | TK-10 renal -50.1% | ACHN renal 3.73% | CAKI-1 renal -56.5% | A498 renal -87.9% | CCRF-CEM leukemia 1.76% | MOLT-4 leukemia -50.1%

CCC(=O)c1cc(C(=O)OC)c2ccc3c4ccccc4ccc3n12
active: ACHN renal 0.659%
inactive: SK-MEL-2 melanoma 105% | EKVX NSCLC 83.6% | SN12C renal 57.9% | UO-31 renal 52.9% | TK-10 renal 63.9% | CAKI-1 renal 42.7% | A498 renal 136% | CCRF-CEM leukemia 97.8% | MOLT-4 leukemia 94.8%

c1n[nH]cc1-c1nc2ccc3cn[nH]c3c2c2c1CCCC2
inactive: SK-MEL-2 melanoma 104% | EKVX NSCLC 69.1% | SN12C renal 74.3% | UO-31 renal 61.1% | TK-10 renal 104% | ACHN renal 73.5% | CAKI-1 renal 39.2% | A498 renal 93.8% | CCRF-CEM leukemia 104% | MOLT-4 leukemia 92.7%

COc1cccc2nc(Nc3cccc(NC(=O)c4ccc(CN5CCN(C)CC5)c(C(F)(F)F)c4)c3)ccc12
active: SK-MEL-2 melanoma -87.8% | EKVX NSCLC -96.2% | SN12C renal -90.5% | UO-31 renal -88.6% | TK-10 renal -93.1% | ACHN renal -100% | CAKI-1 renal -100% | A498 renal -94.9% | CCRF-CEM leukemia -44.4% | MOLT-4 leukemia -38.5%

COc1sc(/C=N/NC(=O)c2[nH]c3ccc(Br)cc3c2-c2ccccc2)cc1Cl
active: SK-MEL-2 melanoma -9.93% | EKVX NSCLC -12.3% | SN12C renal -26.6% | UO-31 renal -5.09% | TK-10 renal 9.67% | ACHN renal -67.9% | CAKI-1 renal -46.4% | A498 renal 9.37% | CCRF-CEM leukemia 9.12% | MOLT-4 leukemia -3.08%

N#Cc1cc(-c2ccnc(Nc3ccc(N4CCN(C5COC5)CC4)cc3)n2)ccc1N1CCCC1
inactive: SK-MEL-2 melanoma 84.5% | EKVX NSCLC 90.9% | SN12C renal 52.1% | UO-31 renal 30.5% | TK-10 renal 66.9% | ACHN renal 50.3% | CAKI-1 renal 18.1% | A498 renal 71.2% | CCRF-CEM leukemia 43.4% | MOLT-4 leukemia 40.4%
